Nine molecules from PubChem BioAssay (NCI) can be followed below.

Compounds without any hit were thinned out: in the full panel of roughly 83,000, 20% have a hit.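 48-hour exposure, single concentration, 96-well plates; percent growth endpoint where 0 means no net growth. Active: below 10.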 A number with no mark means an inactive call. The source made the active and inactive calls.

The subject of this test is MDA-MB-435 melanoma. The test can be described thus: NCI-60 one-dose screen, 48 h (100 = growth as untreated, 0 = no growth, -100 = all killed). The settings on record: 10 µM unless noted.
Regarding `NC(CCl)CCl`, the growth is 89.2%.

`[Cl][Hg][n]1c(-c2ccco2)nc2ccccc21`: the growth is 95.7%.

`Cc1cc(N(CCCl)CCCl)ccc1C=Nc1ccccc1-c1ccccc1`: the growth was 93.5%.

On to `CCC1CN1CCCCN1CC1CC` (centres undefined), for which the growth was 93.7%.

For `COC(=O)[C@@H](C)C[C@H](Cc1ccccc1)NC(=O)c1csc([C@@H](C[C@H](C(C)C)N(C)C(=O)[C@@H](NC(=O)C23CC(NC(C)=O)(C2)C3)C2CC2)OC(C)=O)n1`, the growth is -16.5% (active).

Consider `O=[N+]([O-])CC(O)C(Cl)(Cl)Cl` (centres undefined), for which the growth was 103%.

In the case of `CCOc1ccc(/C=C/[N+](=O)[O-])cc1`, the growth was 20.1%.

For the molecule `CN(C)CCCOc1ccc2c(c1)c(C(=O)C(=O)NCCO)cn2Cc1ccccc1`, the growth is 103%.

Regarding `O=C(CC1(O)C(=O)Nc2ccc(Cl)cc21)c1ccc(C(=O)NCC2CCC3(CC2)OOC2(CCCCC2)OO3)cc1` (centres undefined), the growth is 8.39% (active).
